Experimental data reported in the supplement of paper PMC6555819.

test system: PPARg:RXRa 30nM:10nM, anti-RXR (NR concentration 30 nM, RXRa partner concentration 10 nM); test: PBM binding z-score (relative to random genomic background probes); higher = stronger binding; sequences stand for … in GC…GCGATTGACAGCGTAGAATGAAGG
How it was run: (§1)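 Binding buffer was PBS pH 7.4 with 2% milk, 0.02% Triton X-100, 1 mM DTT, 0.2 mg/mL BSA and 0.4 mg/ml salmon testes DNA. In it, ligand-free nuclear receptor dimers were incubated 1 h on custom Agilent 4×180K protein-binding microarrays carrying double-stranded probes. Antibodies against each partner (one per run) detected binding, and z-scores were calculated against random background probes after regression normalization of scanned fluorescence.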

Sequence | PBM binding z-score
CATACAGGGTCAGCAAGGCCAGAGTAGGGACGGC | 0.536
CCTACTGGGCCAAAAAAGTCATTGATGCCGATAA | -0.0301
CCAGACAGGTGGAAGGTAACTCAGTCTGGTACGC | -0.203
GCTAGTTGGTCAGTAAAGGGTCACACACCGGTCG | 0.505
TCTTGTAGCTCAAGCAGGTTAAGAAAGCCTGAGT | 2.04
ACTAGCAGGCCAAGGGTCACTAAAGATTAGTCCG | 6.64
CCGACTGGGGCCAGGTTACCATAACGCACAGCCA | -0.675
ATATGTAGGTTATCGGGTCATTCAATTTGCGCAT | 3.98
CCTTTCGGGTCACTCCAGGTTATAGCATCGGAGT | 1.09
ACAGACAGGTGAGTGAAGGTAACTCCGCTGGACG | 0.0064
TGTCAAAGTTCAACGGTAACGTAAGTATCCACAC | 5.3
ATCTGTAGGTTAAGGGTCATTCAGGTTGGTTCGC | 9.65
GGAAGGAGGGCAAAGTTGATAGCATCTGTCGACG | 7.65
CGTCGAAGTTCAAGGTAACGTAACAGAAAGCAGC | 0.235
AGTCAAAGTTCATCCAGGTAACGTAAGATATGCT | 3.61
TAGCCTAGGTCATGGGCGAGTATACCACGCGAAC | 0.67
CCAGACAGGTGAGAAGGTAACTAAGCCTCGATTA | -0.00796
CATACAGGGTCAGCTACGCCAGAGTAGGGACGGC | 0.875
CATACAGGGTCAGCGAGGCCAGAGTAGGGACGGC | 0.828
AATACAGGGTCATCGCAGGCCAGAGTACGCACAG | 2.73

Sequence | PBM binding z-score
TCATATAGGAAATACAGGTGAAAGTCGGCATCTA | 4.7
TTACCAAGGTGGGCTGAGGTCGTTGATCCAACTC | -0.219
CAAACTAGGTCACCGGAAGGTCAAACTCCGCATG | 6.23
TAGCCTAGGTCAGATCGGACCAGTATACGCTATA | -0.106
TCATATAGGTAAAAGGTGAAAGTCGGTGTGGTAA | 10.3
ACTATTCGTTGAGACGAGGGCAACCGATAGGTTG | 0.255
TCGAGTAGGTTACCAATGGGCCATTCAGCTTTCT | 0.927
TCGAGTAGGTTAGACGGGGCATTCAGCCAACATA | 1.05
AGAATGAGGTTACTAAGATCAGGGAATTGCGGTC | 0.629
CCGACTGAGGCAGAAAGGTTACCATACCATCCGG | 0.27
GCAGACAGGTGAAACGCACGTAACTCAGGGTGGC | -0.437
CCGACTGGGGCAGAAAGGTTACCATACCATCCGG | 0.687
GCTCGGAGGAAAAGGTCAGAGCTTTGTCCGTAGA | 1.36
AGAATGAGGTAAAGATCAGGGAAACAGAATACAT | 0.928
CAGCCCAGGTCAGGGCCAGTATAGGAGGAACGTT | -0.353
CGAACTAGGTCAGAACAGGACAGTGGAGGATGAT | 1.86
CCTACTGGGCCATCAGGTCATTGATATCAACGTT | 1.46
GTTTACGGGTCAAAGGTTATAGCATGAATAGAAT | 9.06
TCAGACAGGTGAAGGTAACTCCGGTACGCAGTCG | 3.78
TAGCCTAGGTCATGGGCCAGTATGCCACGCGAAC | 0.999

test system: PPARg:RXRa 90nM:30nM, anti-RXR (NR concentration 90 nM, RXRa partner concentration 30 nM); test: as above
How it was run: as §1

Sequence | PBM binding z-score
CATACAGGGTCAGCAAGGCCAGAGTAGGGACGGC | 2.04
CCTACTGGGCCAAAAAAGTCATTGATGCCGATAA | 0.41
CCAGACAGGTGGAAGGTAACTCAGTCTGGTACGC | 0.663
GCTAGTTGGTCAGTAAAGGGTCACACACCGGTCG | 1.89
TCTTGTAGCTCAAGCAGGTTAAGAAAGCCTGAGT | 1.39
ACTAGCAGGCCAAGGGTCACTAAAGATTAGTCCG | 7.61
CCGACTGGGGCCAGGTTACCATAACGCACAGCCA | -0.256
ATATGTAGGTTATCGGGTCATTCAATTTGCGCAT | 6.15
CCTTTCGGGTCACTCCAGGTTATAGCATCGGAGT | 2.75
ACAGACAGGTGAGTGAAGGTAACTCCGCTGGACG | -0.389
TGTCAAAGTTCAACGGTAACGTAAGTATCCACAC | 6.83
ATCTGTAGGTTAAGGGTCATTCAGGTTGGTTCGC | 10.6
GGAAGGAGGGCAAAGTTGATAGCATCTGTCGACG | 8.18
CGTCGAAGTTCAAGGTAACGTAACAGAAAGCAGC | 0.847
AGTCAAAGTTCATCCAGGTAACGTAAGATATGCT | 5.54
TAGCCTAGGTCATGGGCGAGTATACCACGCGAAC | 2.09
CCAGACAGGTGAGAAGGTAACTAAGCCTCGATTA | -0.013
CATACAGGGTCAGCTACGCCAGAGTAGGGACGGC | 2.03
CATACAGGGTCAGCGAGGCCAGAGTAGGGACGGC | 2.12
AATACAGGGTCATCGCAGGCCAGAGTACGCACAG | 4.39

Sequence | PBM binding z-score
TCATATAGGAAATACAGGTGAAAGTCGGCATCTA | 3.66
TTACCAAGGTGGGCTGAGGTCGTTGATCCAACTC | -0.0469
CAAACTAGGTCACCGGAAGGTCAAACTCCGCATG | 7.86
TAGCCTAGGTCAGATCGGACCAGTATACGCTATA | 0.213
TCATATAGGTAAAAGGTGAAAGTCGGTGTGGTAA | 10.2
ACTATTCGTTGAGACGAGGGCAACCGATAGGTTG | 0.115
TCGAGTAGGTTACCAATGGGCCATTCAGCTTTCT | 1.04
TCGAGTAGGTTAGACGGGGCATTCAGCCAACATA | 1.04
AGAATGAGGTTACTAAGATCAGGGAATTGCGGTC | 1.7
CCGACTGAGGCAGAAAGGTTACCATACCATCCGG | 0.899
GCAGACAGGTGAAACGCACGTAACTCAGGGTGGC | -0.223
CCGACTGGGGCAGAAAGGTTACCATACCATCCGG | 2.03
GCTCGGAGGAAAAGGTCAGAGCTTTGTCCGTAGA | 4.22
AGAATGAGGTAAAGATCAGGGAAACAGAATACAT | 1.67
CAGCCCAGGTCAGGGCCAGTATAGGAGGAACGTT | 0.469
CGAACTAGGTCAGAACAGGACAGTGGAGGATGAT | 3.73
CCTACTGGGCCATCAGGTCATTGATATCAACGTT | 3.18
GTTTACGGGTCAAAGGTTATAGCATGAATAGAAT | 10.1
TCAGACAGGTGAAGGTAACTCCGGTACGCAGTCG | 2.96
TAGCCTAGGTCATGGGCCAGTATGCCACGCGAAC | 2.81
